Screening data (PubChem)
RMI-FANCM inh: disruptors of RMI1/RMI2 association with MM2 peptide – biochemical, fluorescence polarization, human, primary screen. RMI core complex (RMI1/RMI2) binding to FANCM MM2 peptide, human. RMI core complex with F-MM2 peptide; active compounds read low. FP signal (polarization) at 33 µM. 0.58% of 70,000 active. AID 1159607, 2016; in the data active = FP signal below about 40
The depositor's hits bear a star; ! = not confirmed by another sample. This is one part of a sample in which hits are shown more often than they occur.

SMILES | RMI-FANCM inh
Cc1ccc(NC(=O)CN2CCC(C(=O)NCCc3c[nH]c4ccccc34)CC2)cc1 | 54
O=S(=O)(NCC1CCN(Cc2ccccc2)CC1)c1cccs1 | 75
CCOC(=O)c1cn(C)c2cc(F)c(F)cc2c1=O | 63
COc1coc(C(=O)NCCc2ccccc2)cc1=O | 63
COc1ccc(-c2nnc(NC(=O)Cc3ccc(C(C)C)cc3)o2)cc1 | 62
CCOC(=O)N1CCN(CC(O)COc2ccc(Cl)cc2)CC1 (stereo unspecified) | 54
COc1ccc(-c2nnc3ccc(OCCNC(=O)Cc4cccs4)nn23)cc1OC | 70
Cc1ccc2oc(C(=O)NCc3cccs3)cc2n1 | 64
Cc1cc(NC(=O)COc2ccc(Cl)cc2)n(C)n1 | 63
O=C1N=C(N2CCN(c3ccccc3[N+](=O)[O-])CC2)S/C1=C/c1cccs1 | 18*
c1ccc(Oc2cccc(Oc3ccccc3)c2)cc1 | 58
CN(C)c1ccc(C(=O)N/N=C\c2cc(Cl)cc(Cl)c2O)cc1 | 52
Cc1cc(NC(=O)c2ccc3c(c2)OCO3)n(-c2nc3ccccc3s2)n1 | 69
COCCN1CCCc2ccc(N)cc21 | -72*
C(=N/Nc1nnc(-c2ccccc2)c(-c2ccccc2)n1)/c1ccncc1 | 56
COC(=O)c1ccc2c(c1)C(=O)/C(=C/c1ccccc1F)O2 | 14*
Cc1cc(-c2ccc(NC(=O)Cc3cccc4ccccc34)c(C)c2)ccc1NC(=O)Cc1cccc2ccccc12 | 74
CCN1CCCc2cc(CCNC(=O)c3ccc(OC(C)C)cc3)ccc21 | 20*
C[C@]12CC[C@@H]3c4ccc(OS(=O)(=O)O)cc4CC[C@H]3[C@@H]1CCC2=O | 33*!
O=C(Nc1csc(-c2ccc(Oc3ccc(-c4nc(NC(=O)c5ccc(C(=O)c6ccccc6)cc5)cs4)cc3)cc2)n1)c1ccc(C(=O)c2ccccc2)cc1 | 25*
CC12CCC(C(=O)N3CCC(C(=O)O)CC3)(CC1=O)C2(C)C (stereo unspecified) | 58
CCOC(=O)c1c(NC(=O)c2cc(S(=O)(=O)C(C)C)c(SC)s2)sc(C)c1C | 37*
CC1CCCC(C)N1CC(O)COc1ccc(C23CC4CC(CC(C4)C2)C3)cc1 (stereo unspecified) | 92
COC(=O)Nc1ccc2c(c1)NC(=O)C(C)(C)CO2 | 66
COc1cc2c(cc1OC)C(COc1ccc([N+](=O)[O-])cc1)N(C(=O)CCCCl)CC2 (stereo unspecified) | 61
SMILES | RMI-FANCM inh
Cc1onc(-c2c(Cl)cccc2Cl)c1C(=O)N[C@@H]1C(=O)N2[C@@H]1SC(C)(C)[C@@H]2C(=O)O | 65
Cc1ccc2occ(C=O)c(=O)c2c1 | 17*
O=C(Nc1nnc(-c2ccc(C(F)(F)F)cc2)o1)c1cc2ccccc2o1 | 67
O=C(CSc1nc2sc3c(c2c(=O)n1-c1ccccc1)CCCCC3)Nc1ccccc1 | 71
Cc1ccc(S(=O)(=O)N2CCN(c3ccc(-c4cccs4)nn3)CC2)c(C)c1 | 67
Cc1nc2ccc(NC(=O)Nc3ccc4c(c3)OCO4)cc2c(=O)n1-c1ccc(Cl)cc1 | 28*
CC(=O)N1CCc2ccc(NC(=O)COc3ccc(Cl)cc3Cl)cc2C1 | 51
N#Cc1c(Cl)cccc1Oc1ccc(-c2nnco2)cc1 | 62
CC(C)(CCOC(=O)c1ccc([N+](=O)[O-])o1)Nc1ccc(C(F)(F)F)cc1[N+](=O)[O-] | 40*
COc1ccc(Cl)cc1S(=O)(=O)N1CCN(c2ccc(-c3ccncc3)nn2)CC1 | 27*
CC1=NN(c2ccccc2)C(=O)/C1=C\c1cc(C)n(-c2ccccc2)c1C | 83
NC[C@@H]1O[C@H](O[C@@H]2[C@@H](CO)OC(O[C@@H]3[C@@H](O)[C@H](N)C[C@H](N)[C@H]3O[C@H]3O[C@H](CO)[C@@H](O)[C@H](O)[C@H]3N)[C@@H]2O)[C@H](N)[C@@H](O)[C@@H]1O (stereo partly specified) | 58
O=C(NCc1ccc(F)cc1)C(=O)NCC1CCN(Cc2ccccc2)CC1 | 74
CC(C)Oc1ccc(C(=O)Nc2nnc(-c3ccc4c(c3)OCO4)o2)cc1 | 62
NC(=O)C1Cc2ccccc2N1C(=O)Nc1cccs1 (stereo unspecified) | 28*
Cc1ccc(N=C2CSC(=O)N2)cc1 | 55
CC(C)c1cc(=O)n2c(n1)SCC2CC(=O)NCCCc1ccccc1 (stereo unspecified) | 67
CC1CCc2oc3c(cc(NS(=O)(=O)c4cccs4)c4ccccc43)c2C1 (stereo unspecified) | 64
Cc1nn2c(-n3ccnc3C)c3c(nc2c1-c1ccccc1)CCC3 | 60
O=[N+]([O-])c1cnc(Sc2nnc(-c3ccc(Cl)cc3)o2)s1 | 55
O=C(Nc1nc2c(s1)CCc1ccccc1-2)c1nc2ccccc2s1 | 58
CCCOc1ccc(S(=O)(=O)Nc2ccc3c(c2)C(=O)N(C)c2cc(C)ccc2O3)cc1 | 62
N#Cc1c(N)c(C#N)c2c(c1-c1ccco1)Cc1ccccc1-2 | 12*
CCOCC(=O)Nc1cc(-c2ccco2)nn1-c1nc(C)c(C)c(=O)[nH]1 | 65
CCN1CCc2c(sc(NC(=O)c3ccnn3C)c2C(N)=O)C1 | 68
SMILES | RMI-FANCM inh
CCC(=O)NCCOc1ccc2nnc(-c3ccccc3)n2n1 | 68
CCCCOc1ccc(C(=O)NCc2nnc(SC)n2-c2ccc(F)cc2)cc1 | 77
CN(C)c1ccc(/C=C/C#N)cc1 | 73
O=C(CSc1nc(CC(=O)Nc2ccc3c(c2)OCO3)cs1)Nc1ccc(F)cc1 | 55
COc1ccc(CNC(=O)N2CCC(c3nnc(C(C)C)o3)CC2)cc1OC | 61
COc1ccc(-c2c(-c3ccc(OCC(=O)NN)cc3O)n[nH]c2C)cc1 | 69
Cc1nc(NC(=O)Nc2cccc(Cl)c2)sc1C(=O)N1CCN(c2ccccc2F)CC1 | 57
CCCS(=O)(=O)N1CCn2cccc2C1c1ccc(Cl)cc1Cl (stereo unspecified) | 60
Clc1ccc(C2=CSC3=NCCCN23)cc1 | 61
CC1=C(C)CC2C(=O)N(C(Cc3ccccc3)C(=O)O)C(=O)C2C1 (stereo unspecified) | 57
O=c1/c(=C\c2ccc(Cl)cc2)sc2nc(-c3ccc(Cl)cc3)nn12 | 59
CSc1ccc(CC(=O)Nc2nnc(-c3ccc4c(c3)OCO4)o2)cc1 | 68
Cc1onc(-c2ccccc2)c1C(=O)Nc1ccccc1Oc1ccccc1 | 55
Cc1ccc2oc(C(=O)O)cc(=O)c2c1 | 59
CCOC(=O)c1ccc(NC(=O)C(NC(=O)C23CC4CC(CC(C4)C2)C3)C(C)C)cc1 (stereo unspecified) | 67
Cc1ccc(C(=O)N2CCN(c3nccn3C)CC2)cc1C | 66
COCCN1CCCc2ccc(NS(=O)(=O)c3cccc(C)c3)cc21 | 61
NC(=S)NCc1ccncc1 | 62
Cc1cc(C)c(S(=O)(=O)Nc2cc(Cl)c(O)c3ccccc23)cc1C | 25*
O=[N+]([O-])c1cccc(-c2nnc3c4cnn(-c5ccc(F)cc5)c4ncn23)c1 | 64
CC(=O)c1nn(-c2ccc(C)cc2)cc1C#N | 54
O=C(CSc1nc(SCC(=O)c2ccccc2)c2c3c(sc2n1)CCC3)c1ccccc1 | 79
CN1CCCN(C(c2ccccc2)c2ccc(Cl)cc2)CC1 (stereo unspecified) | -4*
COc1ccc(OC)c2sc(N(CC3CCCO3)C(=O)c3ccn(C)n3)nc12 (stereo unspecified) | 70
COc1ccc(-c2cc(-c3ccccc3)c(-c3ccccc3)nn2)cc1CN1CCOCC1 | 51
Cc1[nH]c2ccccc2c1C(c1ccc(C(C)C)cc1)c1c(C)[nH]c2ccccc12 | 29*
COc1ccc(OC)c(S(=O)(=O)Nc2cc3c4c(c2)CCC(=O)N4CCC3)c1 | 52
COc1ccc(C(c2c(C)[nH]c3ccccc23)c2c(C)[nH]c3ccccc23)c(OC)c1 | 16*
Clc1cccc(CSc2nccn3nc(-c4cccs4)cc23)c1 | 82
Cc1nc(-n2nc(-c3ccco3)cc2NC(=O)COc2ccccc2F)[nH]c(=O)c1C | 41
